# In paper PMC4336329 (PLoS ONE, 2015):
# Screen size: about 310,000 compounds; about 14,000 (4.5%) showed an effect of 50% or more. Effects have a minus sign here. The sample holds strong results, similar compounds and a random draw of the others, so the mix is not that of the screen.
# Target: human ether-à-go-go-related gene (hERG) potassium channel (human, UniProt Q12809)
# Assay: primary screen, population patch clamp on CHO cells stably expressing hERG; higher = less effect of the substance
# 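Further: peak tail current of the secondary pulse compared with the same well before compound.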
# Chain of human ether-à-go-go-related gene (hERG) potassium channel (Q12809 whole entry, looked up): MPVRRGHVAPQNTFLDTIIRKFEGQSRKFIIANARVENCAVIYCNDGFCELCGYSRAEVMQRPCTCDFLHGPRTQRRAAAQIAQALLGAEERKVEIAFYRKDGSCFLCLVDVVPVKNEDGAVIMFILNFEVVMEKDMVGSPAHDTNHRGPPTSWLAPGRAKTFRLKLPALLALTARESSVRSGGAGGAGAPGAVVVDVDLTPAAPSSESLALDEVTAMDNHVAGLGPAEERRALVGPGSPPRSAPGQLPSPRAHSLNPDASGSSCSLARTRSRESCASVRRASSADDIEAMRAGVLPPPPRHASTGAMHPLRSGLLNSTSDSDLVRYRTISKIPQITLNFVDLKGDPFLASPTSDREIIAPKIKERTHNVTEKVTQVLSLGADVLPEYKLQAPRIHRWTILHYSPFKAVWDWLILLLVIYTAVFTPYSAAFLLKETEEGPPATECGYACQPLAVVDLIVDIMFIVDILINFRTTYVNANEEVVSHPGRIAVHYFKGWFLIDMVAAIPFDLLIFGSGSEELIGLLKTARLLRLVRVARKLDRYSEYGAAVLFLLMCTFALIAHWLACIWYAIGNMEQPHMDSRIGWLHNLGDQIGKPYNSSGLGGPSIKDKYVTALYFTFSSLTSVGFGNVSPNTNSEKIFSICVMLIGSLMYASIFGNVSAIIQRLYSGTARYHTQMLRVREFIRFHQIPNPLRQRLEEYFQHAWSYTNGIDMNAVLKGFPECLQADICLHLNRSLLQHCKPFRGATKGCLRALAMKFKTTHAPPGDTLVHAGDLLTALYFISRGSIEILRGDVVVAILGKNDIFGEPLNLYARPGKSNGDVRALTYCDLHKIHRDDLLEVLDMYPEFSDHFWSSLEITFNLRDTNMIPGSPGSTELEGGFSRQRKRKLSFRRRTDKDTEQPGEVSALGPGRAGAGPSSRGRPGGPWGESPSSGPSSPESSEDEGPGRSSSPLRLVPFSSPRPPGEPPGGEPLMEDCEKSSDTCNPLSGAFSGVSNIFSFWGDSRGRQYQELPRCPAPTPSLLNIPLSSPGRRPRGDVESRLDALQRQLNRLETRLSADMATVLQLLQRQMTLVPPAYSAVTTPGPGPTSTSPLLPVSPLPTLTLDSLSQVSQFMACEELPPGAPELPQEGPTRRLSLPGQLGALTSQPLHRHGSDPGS
row,SMILES,"hERG current change (%, negative = inhibition) at 10uM [%]"
1,O=C(Nc1ccccc1C(F)(F)F)N1CCN(c2ccc3nnc(-c4ccc(F)cc4)n3n2)CC1,-65.9
2,O=C(OCC(=O)N1N=C(c2ccc(Cl)cc2)CC1c1ccco1)c1ccco1 (stereo not drawn),27.4
3,COc1ccc(C(=O)C2CCCN(Cc3ccon3)C2)cc1OC (stereo not drawn),11.2
4,C=CCn1c(SCC(=O)N(C)C2CCS(=O)(=O)C2)nc2ccccc2c1=O (stereo not drawn),-50
5,Cc1ccccc1OCCC(=O)OCC(=O)N1CCN(S(=O)(=O)c2ccc(Cl)cc2)CC1,-13.1
6,CCN(CC)CCn1c2c(c(SCC(=O)Nc3nc(C)cs3)nc1=O)CCCC2,-70.1
7,COc1cccc(CN2CCC(C(=O)N3CCN(c4ccccc4F)CC3)CC2)c1OC.O=C(O)C(=O)O,-10.2
8,CC(NC(=O)C1CCN(S(=O)(=O)c2cnc[nH]2)CC1)c1ccccc1 (stereo not drawn),3.81
9,CCOC(=O)CNC(=O)N1CCCC(C(=O)c2ccc3c(c2)OCO3)C1 (stereo not drawn),11.1
10,CCOC(=O)c1ccc(NC(=S)N(Cc2cccnc2)Cc2ccco2)cc1,-53.2
11,CCOc1ccccc1Nc1nc(N)nc(CN(C)C2CCCCC2)n1,-76.1
12,O=C1N(c2ccc(Cl)cc2)C(c2ccc(Cl)cc2)N2CCCN12 (stereo not drawn),-16.7
13,Cc1ccc(-n2cc(CN3CCNC(=O)CC3)c(-c3cccc(C)c3)n2)cc1,-0.817
14,O=[N+]([O-])c1cc([N+](=O)[O-])c(N2CCCCCC2)cc1NCCO,-13.4
15,COCC1CCCN(Cc2cn(-c3ccccc3F)nc2-c2cc(C)sc2C)C1 (stereo not drawn),-39.4
16,CNCCc1c[nH]c2ccccc12,6.05
17,CCN(CC)C(=O)COc1ccc(-c2ccccc2)cc1,-36
18,OCCNCCCOc1cc(Cl)ccc1Cl,-14.4
19,O=C(Oc1coc(CSc2nnc(NC(=O)c3cccs3)s2)cc1=O)c1ccccc1,7.37
20,COc1ccc(Br)cc1CN(C)C(=O)Cc1ccc(S(=O)(=O)N2CCOCC2)s1,-70.4
21,CC1=C(C(=O)Nc2ccccc2)C(c2ccco2)NC(=O)N1 (stereo not drawn),14.5

row,SMILES,"hERG current change (%, negative = inhibition) at 10uM [%]"
1,CC1CN(c2nc3ccccc3cc2-c2ccccc2)CC(C)O1 (stereo not drawn),-1.86
2,COc1ccc(CC(C)NCCc2ccc(OC)c(OC)c2)cc1 (stereo not drawn),-60.3
3,CCOC(=O)c1sc(NC(=O)CSc2nnnn2-c2ccccc2)c(C(=O)OCC)c1C,4.34
4,Cl.c1ccc2c(c1)N1CCN=C1N2CCN1CCCCC1,-15.3
5,CC(C)(CN1CCN(Cc2ccccc2)CC1)NS(=O)(=O)c1ccc(Cl)cc1,-74.7
6,O=C(c1ccc(F)cc1)N1CCCC(N2CCN(Cc3ccc4c(c3)OCO4)CC2)C1 (stereo not drawn),-22.2
7,COc1ccc(C(CNC(=O)COc2ccc(F)cc2Cl)N2CCCCC2)cc1 (stereo not drawn),-8.7
8,Cc1ccc(OC(C)C(=O)Nc2ccc3c(c2)n(C)c(=O)n3C)c(C)c1 (stereo not drawn),11.7
9,CCN(CC)CCN1c2ccccc2Sc2ccccc21.O=C(O)C(=O)O,-41.3
10,CN1OC(COC(=O)c2ccc(Cl)cc2)CC1c1ccccc1 (stereo not drawn),-4.56
11,CCOC(=O)c1c(CN2CCOCC2)n(-c2ccccc2)c2ccc(O)cc12,-69.2
12,COc1ccc(Cl)cc1NC(=S)N1CCN(c2ncccn2)CC1,13.6
13,Cc1c(-c2cccc(Cl)c2)nc2ccccc2c1C(=O)NC1CC1,-60.6
14,CCCCCc1ccc(S(=O)(=O)Nc2cc(C)ccn2)cc1,8.41
15,CC(=O)Nc1cc(C)nn1-c1nc(C)cc(C)n1,25.4
16,CCOC(=O)c1cnc2c(C(=O)OC)cccc2c1NCc1cccnc1,-70.5
17,O=C(c1ccccc1C(=O)N1CCN(c2ccc(F)cc2)CC1)N1CCN(c2ccc(F)cc2)CC1,-73.8
18,CCCCCn1cnc2c(sc3nc4c(cc32)CSC(C)(C)C4)c1=O,-14.5
19,CC(C)Cn1c(N)c(C(=O)COC(=O)c2ccccc2F)c(=O)n(C)c1=O,-14.7
20,O=C(NCCNc1ccc([N+](=O)[O-])cc1)c1cc(F)c(F)cc1Cl,-45.1
21,C/C=C/c1ccc(OCCCNC2CCCC2)c(OC)c1.O=C(O)C(=O)O,-57.6

row,SMILES,"hERG current change (%, negative = inhibition) at 10uM [%]"
1,C=CCNC(=O)c1c(N)n(-c2cccc(S(N)(=O)=O)c2)c2nc3ccccc3nc12,-4.04
2,CC1(c2ccccc2)NC(=O)N(CC(=O)Nc2ccc(Cl)c(S(=O)(=O)N3CCCCC3)c2)C1=O (stereo not drawn),-8.09
3,O=C(Nc1cc(S(=O)(=O)N2CCOCC2)ccc1N1CCCCC1)c1ccc(Cl)cc1,-1.07
4,Cc1cccc(N2CCN(CC(O)COc3ccc(Cl)cc3)CC2)c1 (stereo not drawn),-41.3
5,CCOC(=O)Cn1c(-c2ccc(OC)cc2)c(-c2ccc(OC)cc2)nnc1=O,9.79
6,Cc1ccc(C(=O)NNC(=O)c2ccncc2)cc1S(=O)(=O)N1CCOCC1,0.578
7,CCOC(=O)Cc1csc(NC(=S)NC(=O)c2ccc(F)cc2)n1,11.9
8,COc1ccc(C(=O)NCC(=O)NCC2(N(C)C)CCCCC2)cc1OC,3.45
9,COc1ccc(C)cc1NC(=O)C(OC(=O)c1ccc(Cl)c(S(=O)(=O)N(C)c2ccccc2)c1)c1ccccc1 (stereo not drawn),-0.711
10,Cc1cc(C)n(-c2nc(C(=O)O)cs2)n1,17.7
11,CN(C)c1ccc(C2(O)C(=O)c3ccccc3C2=O)cc1,23.4
12,O=C(O)c1ccc(-c2nnn(Cc3ccccc3F)n2)cc1,58.7
13,O=C(NCCCN1CCc2ccccc2C1)C1CCN(S(=O)(=O)N2CCCC2)CC1,-2.78
14,C#CC[N+](C)(C)CCCCCCCCCC.[Br-],-38.4
15,O=C(CSc1nnc(Cn2nnc(-c3ccccc3)n2)n1-c1ccccc1)Nc1ccc(F)cc1,3.55
16,CCC/C(=N\NC(=O)c1cccc(C)c1)c1ccccc1,2.17
17,CCCNC(=O)Cn1nc(C(F)(F)F)c2c1CCCC2,9.29
18,Cc1ccc(NC(=O)COC(=O)[C@H](C)NC(N)=O)c(C)c1,15.1
19,NS(=O)(=O)c1ccc(NC(=S)Nc2ccc(Br)c(Cl)c2)cc1,21.3
20,CC(C)(C)c1cc(C(c2cccnc2)N2CCN(CCO)CC2)cc(C(C)(C)C)c1O (stereo not drawn),-53.8
21,Cc1cccc(-c2ncc(CN3CCN(C4CCCC4)C(CCO)C3)cn2)c1 (stereo not drawn),-46.7

row,SMILES,"hERG current change (%, negative = inhibition) at 10uM [%]"
1,Cc1ccc(-n2nc3c(=O)n(CCCC(=O)NCCN4CCN(C)CC4)nc(C)c3c2C)cc1,16.8
2,COc1ccc(C(OCC(O)CNCCc2ccccc2)c2ccc(OC)cc2)cc1.O=C(O)C(=O)O (stereo not drawn),-63.7
3,COc1ccc(COC(=O)CCNC(=O)c2ccc(Cl)cc2)cc1,-32.5
4,CCS(=O)(=O)N1CCC(C(=O)OCC(=O)c2ccc(Br)cc2)CC1,3.45
5,COCCNC(=S)N1CCC(NC(=O)c2ccco2)CC1,15.7
6,CCOC(=O)c1[nH]c2ccc(OC)cc2c1NC(=O)CCN1CCc2ccccc2C1,-59.5
7,O=C(c1ccc(Cl)cc1)N1CCN(S(=O)(=O)/C=C/c2ccccc2)CC1,-54.8
8,COc1ccc2nc(/C=N/NC(=O)[C@H](C)NC(=O)OC(C)(C)C)ccc2c1,-7.25
9,O=C(COC(=O)CC1CCCC1)Nc1cccc(F)c1,-1.79
10,Cc1ccc(S(=O)(=O)NNC(=O)c2csnn2)cc1,1.7
11,Cc1[nH]c(C)c(S(=O)(=O)N2CCN(c3cccc(Cl)c3)CC2)c1C(=O)N1CCCC1,-6.94
12,O=C1CC(c2ccccc2)CC(=O)C1CS(=O)(=O)c1ccccc1 (stereo not drawn),18.1
13,Cc1c(C(=O)NCc2ccccc2CN2CCCC2)oc2c(F)cccc12,-70.5
14,O=C(Nc1cccc(C(=O)N2CCOCC2)c1)c1ccccc1Cl,-17
15,O=C(c1cnn2c1NC(c1ccc(Br)cc1)CC2C(F)(F)F)N1CCN(C23CC4CC(CC(C4)C2)C3)CC1 (stereo not drawn),-7.5
16,CC(=O)N1CCC(C(=O)c2ccc(Cl)cc2)CC1,-0.317
17,O=[N+]([O-])c1cccc(C2N3CCCN23)c1 (stereo not drawn),12.3
18,CCCCNC(=O)Cn1cnc2sc(C)c(S(=O)(=O)N3CCN(c4ccccc4OC)CC3)c2c1=O,11.4
19,O=C(COc1ccc(S(=O)(=O)NC2CCCCC2)cc1)NCCC1=CCCCC1,2.33
20,Cn1nccc1NC(=O)Nc1cccc(Cl)c1Cl,16.5
21,O=S(=O)(O)c1nc2ccccc2n1Cc1ccccc1,-10.5
